Structures can show the parent of a compound that is named as a salt.
Each compound was assayed on Saccharomyces cerevisiae (assay: fraction of cells in G1 phase (DNA content, flow cytometry); higher = more cells with unreplicated DNA (G1 delay)). Conditions: temperature: 30 C; YPD; JTY2953 pdr5 snq2 (sensitized); drug added to: cultures diluted from stationary phase; 6-7 h.
How it was run: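 Yeast (S. cerevisiae) in YPD at 30°C was treated with library drugs, and cells were then fixed in ethanol, stained with SYTOX Green and counted by flow cytometry over 10,000 events. Sensitized JTY2953 diluted 1∶200 from an overnight culture got a final 20 µg/ml and was fixed 6–7 h later; other runs dosed dividing JTY2953 (fixed at 6 h) or BY4741 (fixed at 4.33 h). G1 fraction means the Dean-Jett-Fox G1 peak area relative to the G1 and G2/M areas together.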

Row | SMILES | fraction of cells in G1 phase
1 | CN[C@@H]1[C@H](O[C@H]2[C@H](O[C@H]3[C@H](O)[C@@H](O)[C@H](N=C(N)N)[C@@H](O)[C@@H]3N=C(N)N)O[C@@H](C)[C@]2(O)C=O)O[C@@H](CO)[C@H](O)[C@H]1O [Streptomycin sulfate] (34.3888 µM) | 0.478
2 | C[C@H]1[C@H](NC(=O)/C(=N\OC(C)(C)C(=O)O)c2csc(N)n2)C(=O)N1S(=O)(=O)O [Aztreonam] (45.9309 µM) | 0.489
3 | CCCCC(C)(O)C/C=C/[C@H]1[C@H](O)CC(=O)[C@@H]1CCCCCCC(=O)OC (mixture of isomers) [Misoprostol] (52.2814 µM) | 0.499
4 | CN(C)C(=N)NC(=N)N [Metformin] (154.84 µM) | 0.516
5 | Cc1cccc(Nc2ccccc2C(=O)O)c1C [Mefenamic acid] (82.887 µM) | 0.464
6 | CCN(CC)C(=O)/C(C#N)=C/c1cc(O)c(O)c([N+](=O)[O-])c1 [Entacapone] (65.5109 µM) | 0.508
7 | COc1ccccc1OCC(O)CN1CCN(CC(=O)Nc2c(C)cccc2C)CC1 (configuration not stated) [Ranolazine 2HCl] (46.7783 µM) | 0.445
8 | Nc1nc(N)nc(-c2cc(Cl)ccc2Cl)n1 [Irsogladine maleate] (78.0958 µM) | 0.471
9 | O=NN(CCCl)C(=O)NC1CCCCC1 [Lomustine] (85.5799 µM) | 0.451
10 | CCOC(=O)C1=C(C)NC(C)=C(C(=O)OC)C1c1cccc([N+](=O)[O-])c1 (configuration not stated) [Nitrendipine] (55.4985 µM) | 0.472
11 | COc1ccc(C(=O)NCc2cccnc2)cc1C(=O)NCc1cccnc1 [Picotamide] (53.1323 µM) | 0.459
12 | C[C@]12C=CC(=O)C=C1CC[C@H]1[C@@H]3C[C@@H](O)[C@](O)(C(=O)CO)[C@@]3(C)C[C@H](O)[C@@]12F [Triamcinolone] (50.7043 µM) | 0.483
13 | COc1cc2nc(N3CCN(C(=O)C4CCCO4)CC3)nc(N)c2cc1OC (configuration not stated) [Terazosin HCl] (51.6206 µM) | 0.504
14 | CO/N=C(\C(=O)N[C@@H]1C(=O)N2C(C(=O)[O-])=C(C[N+]3(C)CCCC3)CS[C@H]12)c1csc(N)n1 [Cefepime] (41.6174 µM) | 0.504
15 | C[C@@H](O)[C@H]1C(=O)N2C(C(=O)O)=C(S[C@@H]3CN[C@H](C(=O)N(C)C)C3)[C@H](C)[C@H]12 [Meropenem] (52.1553 µM) | 0.495
16 | OCCN(CCO)c1nc(N2CCCCC2)c2nc(N(CCO)CCO)nc(N3CCCCC3)c2n1 [Dipyridamole] (39.6324 µM) | 0.535
17 | N=C(N)N/N=C/c1c(Cl)cccc1Cl [Guanabenz acetate] (86.548 µM) | 0.488
18 | CC(C)(C)NC(=O)[C@H]1CC[C@H]2[C@@H]3CC[C@H]4NC(=O)C=C[C@]4(C)[C@H]3CC[C@]12C [Finasteride] (53.6833 µM) | 0.558
19 | CCCCc1ncc(/C=C(\Cc2cccs2)C(=O)O)n1Cc1ccc(C(=O)O)cc1 [Eprosartan] (47.1117 µM) | 0.493

Row | SMILES | fraction of cells in G1 phase
20 | C=C1/C(=C\C=C2/CCC[C@]3(C)[C@@H]([C@H](C)CCCC(C)(C)O)CC[C@@H]23)C[C@@H](O)C[C@@H]1O [Calcitriol] (48.0019 µM) | 0.565
21 | CC(C)Nc1cccnc1N1CCN(C(=O)c2cc3cc(NS(C)(=O)=O)ccc3[nH]2)CC1 [Delavirdine mesylate] (43.8048 µM) | 0.487
22 | C=C(CC)C(=O)c1ccc(OCC(=O)O)c(Cl)c1Cl [Ethacrynic acid] (65.9752 µM) | 0.513
23 | Nc1ncnc2c1ncn2[C@@H]1O[C@H](CO)[C@@H](O)[C@@H]1O [Vidarabine] (74.8374 µM) | 0.481
24 | CN(C)C(=O)C(CCN1CCC(O)(c2ccc(Cl)cc2)CC1)(c1ccccc1)c1ccccc1 [Loperamide] (38.9864 µM) | 0.512
25 | c1ccc([C@H]2CN3CCSC3=N2)cc1 [Levamisole HCl] (97.8973 µM) | 0.488
26 | COC(=O)N/N=C/c1c[n+]([O-])c2ccccc2[n+]1[O-] [Carbadox] (76.2699 µM) | 0.414
27 | CC(C)(C)NC[C@H](O)COc1nsnc1N1CCOCC1 [Timolol maleate (s)] (63.2061 µM) | 0.499
28 | CO[C@@H]1[C@H](OC(=O)/C=C/C=C/C=C/C=C/C(=O)O)CC[C@]2(CO2)[C@H]1[C@@]1(C)O[C@@H]1CC=C(C)C [Fumagillin] (43.6151 µM) | 0.518
29 | CCN1CCC[C@H]1CNC(=O)c1c(OC)ccc(Br)c1OC [Remoxipride] (53.8681 µM) | 0.525
30 | CC(C[N+](C)(C)C)OC(N)=O (stereo not drawn) [Carbamyl-beta-methylcholine Cl] (124.05 µM) | 0.5
31 | O=C(O)c1cc(=O)c2c(OCC(O)COc3cccc4oc(C(=O)O)cc(=O)c34)cccc2o1 [Disodium cromoglycate] (39.0365 µM) | 0.529
32 | Cn1nnc2c(C(N)=O)ncn2c1=O [Temozolomide] (103.011 µM) | 0.48
33 | CNC(=C[N+](=O)[O-])NCCSCc1ccc(CN(C)C)o1 [Ranitidine HCl] (63.6114 µM) | 0.501
34 | COc1cc(CNC(=O)CCCC/C=C/C(C)C)ccc1O [Capsaicin] (65.4834 µM) | 0.556
35 | CN(C)CCCN1c2ccccc2CCc2ccccc21 [Imipramine HCl] (71.3225 µM) | 0.524
36 | Nc1ccc(C(=O)O)c(O)c1 [4-aminosalicylic acid] (130.601 µM) | 0.481
37 | O=C(c1ccc(OCCN2CCCCC2)cc1)c1c(-c2ccc(O)cc2)sc2cc(O)ccc12 [Raloxifene HCl] (42.2301 µM) | 0.508
